# About 8,600 (12%) of roughly 69,000 compounds showed an effect of 50% or more. The sample holds strong results, similar compounds and a random draw of the others, so the mix is not that of the screen.
# Test system: Plasmodium berghei
# Assay: Screen against P. berghei liver stage (PbLuc), transformed with Luciferase, at 10uM
# Format: functional, HepG2
# Conditions: tested at 10 uM
row,SMILES,INHIBITION [%]
1,Cc1cc(NCCNS(C)(=O)=O)nc2cc3c(cc12)CCC3,-6.88
2,O=C1CC(N(C(=O)c2ccc(F)c(C(F)(F)F)c2)C2CC2)C(=O)N1 (stereo not drawn),0.914
3,CC(=O)N1CCN(C(=O)c2ccc3ccn(C)c3c2)CC1,63.3
4,CCc1ccc2nc(C)cc(C(=O)N[C@@H]3C[C@@H](CO)N(C)C3)c2c1,22.1
5,CCNC(c1ccc(C(C)C)cc1)c1cccnc1 (stereo not drawn),8.64
6,CCc1c(C)[nH]c(C(C)(C)N)nc1=O,60.4
7,COc1cc(CNC(=O)c2cc(S(C)(=O)=O)ccc2C)ccn1,1.51
8,CC(C)NCC1OCCc2cn(C)nc21 (stereo not drawn),55.5
9,Cc1ccc(C)c(CC(=O)NC2(C#N)CCOCC2)c1,20.4
10,CCN(C(=O)COc1nc(C(C)(C)C)no1)C1CC1,-1.75
11,CN(C)S(=O)(=O)N1CCCCCC1c1cc(-c2ccc(F)cc2)no1 (stereo not drawn),38.4
12,Cc1nc(Cn2c3c(ccc2=O)CCN(CC2CC2)CC3)cs1,-8.85
13,Cc1cc(C(=O)N2C[C@@H]3CC[C@H]2CN(C(=O)c2ccncc2)C3)cs1,38
14,O=C(NCCOc1ncc(Cl)cc1Cl)c1cccnc1,19.4
15,COc1cc(F)c(NCc2nc3ccccc3n2C)cc1OC,59.8
16,COc1ccc(CN2CCCC3(CCN(c4ccsc4)C3=O)C2)cc1 (stereo not drawn),72.8
17,Cc1nccc(NCc2cncc3c2CCN(S(C)(=O)=O)C3)n1,59.3
18,O=C(Nc1cccc(OCc2ccc(F)cc2)c1)C1COCCO1 (stereo not drawn),10.3
19,Cn1c2c(c(=O)n1C)CN(C(=O)c1ccncc1F)CCC2,25.8
20,CCn1c(C2CCNCC2)nn(Cc2ccc(C(=O)NC)o2)c1=O,52.1
21,CC(=O)Nc1ccc2c(c1)C1(CCOCC1)C(=O)N2c1ccsc1,58.7
22,COc1ccc(F)c(CN2CCCC(O)(CNCc3ccoc3)C2=O)c1 (stereo not drawn),34.1

row,SMILES,INHIBITION [%]
1,Nc1nnnn1NCc1cccc2ccccc12,23.4
2,Cn1ccnc1C(=O)N1CCC2(CCN2CC2CC2)C1 (stereo not drawn),13.7
3,CC(C)c1nnc(CN2CCCC3(CC2)CN(C)C(=O)O3)o1 (stereo not drawn),23.9
4,Cc1nn(C)c(C)c1C1CCCN1Cc1nc(-c2cccs2)no1 (stereo not drawn),-2.53
5,Cc1ncc(CN2CCC(c3ccnn3C)CC2)n1-c1ccccc1,77.2
6,CN(C)C(=O)CN1CCC2(COCc3cnc(-c4ccccc4)nc32)C1 (stereo not drawn),91
7,CCNc1nc2c(s1)C(=O)CN(C(=O)NCCc1ccccc1)C2,24.4
8,Cc1c(S(=O)(=O)NC2CC2)cc2c(C)cc(=O)n3c2c1CCC3,-17.1
9,COc1ncccc1NC(=O)c1[nH]nc(C(C)C)c1Br,-41.6
10,Cn1ncc2c(N3CCN4CCCCC4C3)nc(C3CCCC3)nc21 (stereo not drawn),-24.8
11,CNc1nc(C(=O)N2CCCC(CO)(CCCOC)C2)cs1 (stereo not drawn),58.6
12,CCC1(CC)Cc2ccccc2-c2nc(CN(C)C)nc(O)c21,53.7
13,CN(C)c1ncccc1CNC(=O)N1CCCC1CN1CCCCC1 (stereo not drawn),11.6
14,Cc1ccc(Cn2cc(Br)c(NS(C)(=O)=O)n2)cc1,19.575
15,CCOC1CC2(CCN(C(C)=O)CC2)c2cc(F)ccc21 (stereo not drawn),-33.9
16,O=C(NCc1cccnc1)[C@H]1C[C@@H]2CCN(c3ccncn3)C[C@H]2O1,48
17,Cn1nnc2cc(C(=O)NS(=O)(=O)c3ccc(F)cc3)ccc21,17.1
18,O=C(NC1CC1)c1nc(COc2ccc3c(c2)OCO3)no1,35.1
19,O=C1NC2(CCN(C(=O)Cc3ccsc3)CC2)CC1c1ccccc1 (stereo not drawn),-4.88
20,CN(C)c1ccc(C(O)CNC(=O)NCCCc2ccccc2)cc1 (stereo not drawn),5.91
21,CCn1cc(NC(=O)c2c(C)nn(C)c2C)c(C(N)=O)n1,27.4
22,CN(C)c1nc(N2CCCC2)nc2c1CCN(C(=O)c1ccco1)CC2,28.2

row,SMILES,INHIBITION [%]
1,CSc1cccc(CNC(=O)[C@H]2CNC[C@H](C(=O)N3CCOCC3)C2)c1,35.8
2,CC[C@H](C)[C@H](N)C(=O)Nc1nc(-c2cnc(N(C)CCO)nc2)cs1,-37.5
3,Cc1cc(CN[C@@H](Cc2ccccc2)C(N)=O)c(C)s1,53.3
4,CC1CN(CCc2ccccn2)CCN1c1ccc2nncn2n1 (stereo not drawn),15.6
5,Cc1cc(C2CCC2)nc(N2CCC3(CCCNC3=O)C2)n1 (stereo not drawn),42.5
6,CC(C)n1ccnc1CN1CCCN(C(=O)c2ncccc2O)CC1,32.45
7,Cc1nc(C)n(CC2CN(Cc3cccnc3)Cc3nccn3C2)n1 (stereo not drawn),25.1
8,Cc1ccc2c(c1)C1(CCN(C(=O)C3CC3)CC1)CC2N1CCOCC1 (stereo not drawn),10.7
9,CC(=O)N1Cc2ccccc2OC2(CCN(C(=O)C3CCOC3)CC2)C1 (stereo not drawn),6.26
10,CCC1CN(c2nnc(C)c(C)c2C#N)CCO1 (stereo not drawn),17.8
11,Cc1ncsc1C(=O)NCC1CCC2(CCNCC2)CO1 (stereo not drawn),-10.9
12,CCOCCOC(C)C(=O)Nc1nccn1Cc1ccccc1 (stereo not drawn),89.6
13,CCN(CC)Cc1ccc(C(=O)NC2CCc3cc(F)ccc32)o1 (stereo not drawn),9.91
14,CCc1ncncc1C(=O)N1CCCC(n2nc(C)nc2C)C1 (stereo not drawn),-31.8
15,Cc1cc(CN[C@@H](C)C(N)=O)c(C)s1,16.3
16,Cc1cccnc1CN1CCOC(Cc2cccc3ccccc23)C1 (stereo not drawn),42.1
17,COc1cccc2c1OCC(C(=O)N1Cc3ccccc3C1)C2 (stereo not drawn),44.8
18,Cc1nn(C)c(N(C)C)c1CNCc1ccc(C(=O)N(C)C)cc1,-19.9
19,CO[C@@H]1CO[C@@]2(CCCN(S(=O)(=O)c3ccccc3)C2)C1,40.4
20,CCn1cc(NC(=O)c2cc(C)nc(N3CCOCC3)n2)cn1,15.35
21,Cn1cc(CN2C[C@H](N3CCOCC3)[C@@H]3OCCC[C@@H]32)cn1,54.1
22,CC(C)CCCC(C)NC(=O)c1ccc(OCC(N)=O)cc1 (stereo not drawn),56.4

row,SMILES,INHIBITION [%]
1,CS(=O)(=O)Cc1nc(CNc2c(F)cc(F)cc2F)cs1,40.4
2,Cn1cc(C2SCC(=O)Nc3c2c(=O)[nH]n3C2CCOCC2)cn1 (stereo not drawn),-70.7
3,CCn1nc(C)c2ncnc(N3CCCC(C)C3)c21 (stereo not drawn),26.9
4,Cc1c(C(C)NC2CCOCC2)cnn1-c1ccc(F)cc1F (stereo not drawn),22.3
5,CCCOCC1CCN(C(=O)Cn2ncc(N3CCCC3)cc2=O)C1 (stereo not drawn),-13.6
6,O=C(NCCNC(=O)C1CCN(c2ncccn2)CC1)c1ccoc1,15.1
7,C=C(C)Cn1cc(C(N)=O)nc1C1CC1,-6.67
8,CC1c2ncc(CNC(=O)C3CC3)n2CCN1Cc1cnn(C)c1 (stereo not drawn),-8.94
9,CC(C)c1nc2c(n1C)CCN(CC(=O)Nc1ccncc1)C2,11.6
10,CCc1cnc(N2CC[C@H]3[C@H]2CC(=O)N3c2cccnc2)nc1,-34.7
11,CCOCC(O)CN1CCN(C(=O)c2ccc3c(c2)COC3)CC1 (stereo not drawn),29.7
12,O=C(c1cccc2c1OCO2)N1CCC(N2CCCC2)CC1,-17.4
13,COCc1nc(CNc2cc(C)on2)cs1,51.7
14,Cc1cc(CNC(C)Cn2cncn2)ccc1Br (stereo not drawn),41.4
15,O=C(c1cscn1)N1CCC2(CCN(Cc3cccs3)CC2)C1,-5.12
16,Cc1nn(CN(Cc2ccsc2)C2CC2)c(=O)c2noc(C)c12,63.8
17,Cc1nc2c(c(=O)[nH]1)CCN(C(=O)c1[nH]nc3c1CC(C)CC3)C2 (stereo not drawn),15.2
18,CC(=O)Nc1nc(-c2ccccc2)c[nH]1,58.1
19,CCc1nc(CCNc2ccc(S(N)(=O)=O)cc2C#N)cs1,42.4
20,CCOC(=O)N1CCC(NC(C)c2ccccc2-n2cccn2)CC1 (stereo not drawn),17.5
21,COc1cc(CNC(=O)COC2CCCC2)ccc1O,9.06
22,Cc1nc(CN2CCC3(CC2)NC(=O)CC3c2ccccc2)cs1 (stereo not drawn),34.1

row,SMILES,INHIBITION [%]
1,CCN(C)C(=O)c1ccc(N(C)Cc2cc(-c3cccnc3)no2)nc1,34
2,O=C(NCC1CC1)[C@@H]1C[C@@H]2CCN(Cc3ccoc3)C[C@@H]2O1,-10.3
3,Cc1nc(CNC(=O)NCC(O)c2ccc(F)cc2)cs1 (stereo not drawn),33.8
4,O=C(NCc1ccco1)[C@@]12CCO[C@@H]1CCN(CCN1CCCC1)C2,22.4
5,Cc1ccc(CN2CC[C@H]3CO[C@H](CN4CCCC4)[C@H]3C2)o1,7.7
6,Cc1ccccc1CN(C)C(=O)CCc1nc(-c2nnc[nH]2)no1,13.7
7,CC(=O)N1CC2(CCN(C(=O)c3ccoc3)C2)C1,27.6
8,Cc1occc1C(=O)N1C[C@@H]2OCCN(C(C)C)[C@@H]2C1,15.9
9,Cc1csc(NC(=O)CN(C)CCOc2cccc(F)c2)n1,1.05
10,Cc1ccc(CNc2ccc(N3CCC(CO)CC3)cn2)o1,14.1
11,Cc1cc(C)c(S(=O)(=O)Nc2cccc3c2OCCO3)cc1C(=O)O,50
12,CCOc1ccc(Br)cc1C1CCCCN1 (stereo not drawn),18.4
13,CNC(=O)COC(=O)c1cccc(-n2ccc(C(F)(F)F)n2)c1,40.6
14,CCc1nc(CN2CCN(C(=O)c3cc(C)nn3C)CC2)cs1,76.9
15,CC(=O)N1CC[C@@H]2O[C@H](C(=O)Nc3nc(C)cs3)C[C@@H]21,-24.1
16,Cc1oc(C(=O)O)cc1S(=O)(=O)Nc1cccc(Cl)c1F,-46.2
17,CN(C)Cc1n[nH]c2c1CCN(Cc1cccs1)C2,34.6
18,CC(C)n1cnnc1SCCN(C)c1ccccc1,-34.8
19,N#Cc1c(Cl)nsc1NCc1ccc(N2CCC(CO)CC2)cc1,30.9
20,CC(C)(Cn1cnc(-c2ccccc2)c1-c1ccco1)N1CCOCC1,51.7

# From ChEMBL document CHEMBL4513216, “Probing the Open Global Health Chemical Diversity Library for Multistage-Active Starting Points for Next-Generation Antimalarials” (ACS Infect Dis, 2020)
